According to PubChem BioAssay (Tox21):
Values joined by “and” are separate entries in the source; they are usually repeats but may differ in a detail not shown here. Equal values may be shown once. Inconclusive results are not listed. Active and inactive are the calls of the source. Calls come from the whole dose curve; as a rule, active = well fitted cell-killing curve with a large enough effect in the repeat runs; inconclusive = weak or mixed curves, or effect the other way; inactive = flat fitted curve, though single readings scatter.

Test: qHTS RealTime-Glo MT Cell Viability Assay in HEK293 cells - 24 hour (AID 1224886); note: nearly all actives have a fitted effect of over 50% in size; for activity change, negative = cytotoxicity: top concentration of the series differs between compounds
Settings: RealTime-Glo luminescence; series mostly up to 76.8 µM; activity change, negative = cytotoxicity: at the top concentration
Text: National Center for Advancing Translational Sciences [NCATS]
NIH Chemical Genomics Center [NCGC]
U.S. Environmental Protection Agency [EPA]
National Institutes of Environmental Health Sciences [NIEHS]
National Toxicology Program [NTP]
U.S. Food and Drug Administration [FDA]
Measure of cell viability is critical in the cell-base assay. Analysis of cell viability is necessary for the characterization of cell responses to cytotoxic drugs and environmental stress. A RealTime-Glo MT Cell Viability Assay to monitor cell viability in real time of continues cell culture during 40 hours of compound treatment was used to screen Tox21 10K library compounds in Hek293 cells. The RealTime-Glo MT Cell Viability Assay is a nonlytic, homogeneous, bioluminescent method to measure cell viability in real time using a simple, plate-based method. The assay involves adding NanoLuc luciferase and a cell-permeant prosubstrate to cells in culture. Viable cells reduce the proprietary prosubstrate to generate a substrate for NanoLuc luciferase. This substrate diffuses from cells into the surrounding culture medium, where it is rapidly used by the NanoLuc Enzyme to produce a luminescent signal. The signal correlates with the number of viable cells, making the assay well suited for cytotoxicity studies.
Tox21 Assay Protocol Summary:
The mixture of Hek293 cell suspension and reagents were dispensed at 600cells/6 ul/well in 1536-well tissue culture treated black solid bottom plates using a Multidrop dispenser. After the assay plates were incubated at a 37 C/5% CO2 incubator for 5 hours, 23 nL of compounds dissolved in DMSO, positive and negative controls was transferred to the assay plate by a pintool work station. The plates were incubated at 37 C for 40 hours. The luminescence intensity were measured at 0h, 8h, 16h, 24h, 32h and 40h time points using ViewLux plate reader during compound treatment.
% is set by controls: 0 for no effect and ±100 for the full control effect; potency is the fitted concentration of half-maximal effect.

| Compound | activity change, negative = cytotoxicity | Potency |
| --- | --- | --- |
| CCCC[N+]1(C)[C@@H]2CC(OC(=O)[C@H](CO)c3ccccc3)C[C@H]1[C@@H]1O[C@@H]12 (stereo not given in full) | -0.0807% [at 35.3 µM] (inactive) |  |
| O=C(O)c1ccc(=O)[nH]c1 | 4.46% [at 35.3 µM] (inactive) |  |
| Cc1ncc(C[n+]2csc(CCO)c2C)c(N)n1 | -3.23% (inactive) |  |
| Cc1cccc(C)c1NC1=NCCCS1 | 5.41% [at 35.3 µM] (inactive) |  |
| CC(Cc1ccccc1)NCc1ccccc1Cl (stereo not given) | -16.1% [at 35.3 µM] (inactive) |  |
| C[N+]1(CCF)[C@@H]2CC[C@H]1CC(OC(=O)C(O)(c1ccccc1)c1ccccc1)C2 (stereo not given in full) | -2.24% [at 35.3 µM] (inactive) |  |
| O=C(N[C@H]1CN2CCC1CC2)c1ccc2c(c1)OCCO2 | -1.27% (inactive) |  |
| CCC1(CCC(C)C)C(=O)NC(=O)NC1=O | -0.148% (inactive) |  |
| CCCCCl | 4.74% (inactive) |  |
| Cc1ccc(N)c(C)c1 |  | inactive |
| CC(Oc1cc(Cl)c(Cl)cc1Cl)C(=O)O (stereo not given) | 4.79% (inactive) |  |
| C[N+](C)(C)CCOC(=O)C(O)(c1ccccc1)c1ccccc1 | -0.563% [at 35.3 µM] (inactive) |  |
| CCCCC1C(=O)NC(=O)N(C2CCCCC2)C1=O (stereo not given) | 3.9% [at 35.3 µM] (inactive) |  |
| CC1(C)CC(=O)CC(C)(C)N1[O] | -1.4% (inactive) |  |
| Cc1nnc(-c2ccccc2)c(=O)n1N | -12.2% (inactive) |  |
| CC(C)(C#N)C(C)(C)C#N | -1.7% (inactive) |  |
| C[C@H]1[C@@H]2Cc3ccc(O)cc3[C@@]1(C)CCN2C | -2.62% [at 200 µM] (inactive) |  |
| CCOC(=O)c1cn2nc(OP(=S)(OCC)OCC)cc2nc1C |  | 17.4 µM (active) |
| O=C1c2ccccc2C(=O)N1SC(Cl)(Cl)Cl |  | 5.42 µM (active) and 6.16 µM (active) |
| O=C(Cc1ccccc1)OCCc1ccccc1 | 0.795% (inactive) |  |

| Compound | activity change, negative = cytotoxicity | Potency |
| --- | --- | --- |
| N#CC1(N=NC2(C#N)CCCCC2)CCCCC1 | -2.36% (inactive) |  |
| CC(Oc1cccc(Cl)c1)C(=O)O (stereo not given) | 10.2% (inactive) |  |
| COc1ccc(C(O)(c2cncnc2)C2CC2)cc1 (stereo not given) | 4.61% (inactive) |  |
| C[C@H](N)[C@H](O)c1ccc(O)c(O)c1 | -7.44% [at 35.3 µM] (inactive) |  |
| O=[N+]([O-])c1cc(Cl)c(Cl)cc1Cl | -0.587% (inactive) |  |
| CC1(C)[C@H](C(=O)O[C@H](C#N)c2cccc(Oc3ccccc3)c2)[C@@H]1C=C(Br)Br |  | inactive |
| CN(C)c1ccc(N=O)cc1 |  | 15.5 µM (active) and 24.5 µM (active) |
| Clc1ccc(Cl)c(Cl)c1 |  | inactive |
| Nc1ccccc1C(=O)OCC(O)CO (stereo not given) | 3.55% [at 35.3 µM] (inactive) |  |
| C=CCOCC1CO1 (stereo not given) | -8.53% (inactive) |  |
| CCCCNC(=O)OCC#CI |  | 21.8 µM (active) and 21.9 µM (active) |
| CCCCCCCCP(=O)(O)O | -4.27% (inactive) |  |
| CC(CC(C(N)=O)(c1ccccc1)c1ccccc1)N(C)C (stereo not given) | 2.24% [at 35.3 µM] (inactive) |  |
| Cc1nc2ccccc2c(=O)n1-c1ccccc1Cl |  | 21.4 µM (active) |
| O=C(O)CCCOc1ccc(Cl)cc1Cl |  | inactive |
| CCCC1CCCCN1 (stereo not given) | 5.97% [at 35.3 µM] (inactive) |  |
| C=C(Cl)Cl | 6.09% (inactive) |  |
| O=C(NC(=O)c1cc(F)c(F)cc1Cl)Nc1cc(F)ccc1N1CCC(C(=O)O)CC1 | 18.3% [at 35.3 µM] (inactive) |  |
| COC1=CC(=O)O[C@@H](/C=C/c2ccc3c(c2)OCO3)C1 | -13.6% (inactive) |  |
| CC(C)(C)NCC(O)c1ccccc1Cl (stereo not given) | 3.18% [at 35.3 µM] (inactive) |  |
